The record followed here is PubChem BioAssay (Tox21).

Where “and” joins values, the source holds several entries; their conditions need not be identical. Identical values can stand only once. Inconclusive results are not listed. A call without a number means that no potency is given here. The source holds several records for some structures; these can differ, active in one and inactive in another. Calls of active or inactive are those of the source. Calls come from the whole dose curve; as a rule, active = well fitted cell-killing curve with a large enough effect in the repeat runs; inconclusive = weak or mixed curves, or effect the other way; inactive = flat fitted curve, though single readings scatter.
Potency is the fitted concentration of half-maximal effect.

The nature of this assay: Human pregnane X receptor (PXR) small molecule agonists, qHTS cell viability counter screen (AID 1346977). Note: nearly all actives have a fitted effect of over 50% in size. The note with it: PXR-Luc HepG2 viability, CellTiter-Fluor, 24 h; series mostly up to 92.4 µM; activity change, negative = cytotoxicity: at the top concentration. From the text:
U.S. Tox21 Program National Center for Advancing Translational Sciences [NCATS] NIH Chemical Genomics Center [NCGC] U.S. Environmental Protection Agency [EPA] National Institutes of Environmental Health Sciences [NIEHS] National Toxicology Program [NTP] U.S. Food and Drug Administration [FDA] Tox21 Assay Overview: The human pregnane X receptor (hPXR) regulates the expression of several drug metabolizing enzymes and induction of these proteins is a major mechanism for developing drug resistance in cancer. One such key enzyme catalyzing the drug metabolism is cytochrome P450 3A4 (CYP3A4). Changes in CYP3A4 expression affect drug metabolism, thereby reducing the therapeutic efficacy and altering toxicological response to a drug and which finally causes adverse drug interaction. To screen Tox21 libraries for compounds that activate hPXR-mediated CYP3A4 gene expression, PXR-Luc HepG2 cells were used. Also cytotoxicity of the compounds was tested in parallel by measuring the cell viability using CellTiter-Fluor assay system in the same wells.
Tox21 Assay Protocol Summary: PXR-Luc HepG2 cells were dispensed at 2,000 per well in 5uL of assay medium containing 5% charcoal-stripped FBS into white solid bottom 1536-well plates (Corning Life Sciences, Corning, NY) using a Multidrop Combi (Thermo Scientific, Waltham, MA) dispenser. The assay plates were incubated at 37 C and 5% CO2 for 5hr, and then 23nL of compounds dissolved in DMSO and positive control were transferred using a Pintool station (Wako, San Diego, CA). The assay plates were incubated at 37C and 5% CO2 for 24hr. For cytotoxicity read, after 23hr incubation at 37C, 1uL CellTiter-Fluor reagent (Promega Corporation, Madison, WI) was added to each well of the assay plates using Flying Reagent Dispenser (FRD, Aurora Discovery, San Diego, CA). After 1hr incubation at 37C and 5% CO2, the fluorescence signal was quantified using a ViewLux plate reader (PerkinElmer, Shelton, CT).
(In general: Quantitative high-throughput screening tests each substance at several concentrations.)
As for `Oc1ccc2ccccc2c1N=Nc1ccccc1`, the Potency is 27.3 µM (active) and 30.6 µM (active). Turning to `Cn1c([N+](=O)[O-])cnc1COC(N)=O`, the Potency entry was “inactive”. Still for that read-out and setting: with `CC(C)(CO)COC(=O)C(C)(C)CO` the entry was “inactive”; with `CCCCCCCCC`, “inactive”; with `CCCCCCC(C)(C)S`, “inactive”. `C=C1C2CCC(C2)C1(C)C` (stereo not given): the Potency result is “inactive”. As for `Oc1ccc2ccccc2c1`, the Potency entry is “inactive”. On to `Cc1ccc(C)c(C)c1`, for which the Potency result is “inactive”. On to `NCCNCCNCCNCCN`, for which the Potency result is “inactive”. As for `CCCCOCCO`, the Potency result was “inactive”. Still for that read-out and setting: with `OC[C@@H](O)[C@H](O)[C@H](O)[C@@H](O)CO` the entry was “inactive”; with `CCCCCCCCCCC=CC1CC(=O)OC1=O` (stereo not given), “inactive”; with `O=[N+]([O-])c1cc(N(CCO)CCO)ccc1NCCO`, 30.6 µM (active). Take `CCCCC(CC)C(=O)OCCOCCOCCOC(=O)C(CC)CCCC` (stereo not given): the Potency entry was “inactive”. For `CC1(C)O[C@@H]2C[C@H]3[C@@H]4C[C@H](F)C5=CC(=O)CC[C@]5(C)[C@H]4[C@@H](O)C[C@]3(C)[C@]2(C(=O)CO)O1`, the Potency entry is “inactive”. The same measure, in the same setting: with `Cc1ccc(N)c(S(=O)(=O)O)c1` the entry was “inactive”. In the case of `CCOC(=O)[C@H](CCc1ccccc1)N[C@@H](C)C(=O)N1Cc2ccccc2C[C@H]1C(=O)O`, the “activity change, negative = cytotoxicity” value is -3.27% (inactive).

Regarding `CCCCCCCCCCCCOCC1CO1` (stereo not given), the Potency result is “inactive”. For the compound `OCC1CCCO1` (stereo not given), the Potency entry is “inactive”. For `O=C(Oc1ccccc1)c1ccc(O)cc1`, the Potency entry was “inactive”.

With `CC1=C(CC(=O)O)c2cc(F)ccc2/C1=C\c1ccc(S(C)=O)cc1` (stereo not given), the Potency result is “inactive”.

On to `CC(C)(C)C(=O)C1C(=O)c2ccccc2C1=O`, for which the Potency was 50.1 µM (active). `CC#C[C@]1(O)CC[C@H]2[C@@H]3CCC4=CC(=O)CCC4=C3[C@@H](c3ccc(N(C)C)cc3)C[C@@]21C`: the “activity change, negative = cytotoxicity” value is -5.1% [at 42.5 µM] (inactive).

On to `Clc1cc(Cl)c(Cl)cc1Cl`, for which the Potency result was “inactive”.

In the case of `C[C@@H](O)[C@H]1C(=O)N2C(C(=O)O)=C(S[C@@H]3CN[C@H](C(=O)N(C)C)C3)[C@H](C)[C@H]12`, the Potency result is “inactive”. With `C=CC(=O)OCCCCCCCC(C)C`, the Potency entry was “inactive”. In the case of `CNC[C@H](O)[C@@H](O)[C@H](O)[C@H](O)CO`, the Potency result was “inactive”. Turning to `CCOC(=O)/C=C\C(=O)OCC`, the Potency entry was “inactive”. Take `C=C(C)C(=O)OCCC[Si](OC)(OC)OC`: the Potency result was “inactive”. As to `OCC#CCO`, the Potency entry was “inactive”. Same read-out and setting: with `CCCCCCCCCC(=O)O` the entry was “inactive”; with `O=C(c1cc(O)c(O)c(O)c1)c1ccc(O)c(O)c1O`, 39.8 µM (active) and 61.1 µM (active). Turning to `OCCOCCOCCOCCO`, the Potency entry was “inactive”. As to `CC[Si](OC(C)=O)(OC(C)=O)OC(C)=O`, the Potency result was “inactive”.

For the compound `O=[N+]([O-])C(CO)(CO)CO`, the Potency was 758 nM (active) and inactive. On to `CC(C)(N=C=O)c1cccc(C(C)(C)N=C=O)c1`, for which the Potency result was “inactive”. `CC(=O)CCc1ccccc1`: the Potency entry was “inactive”. In the case of `CS(=O)(=O)c1ccc([C@@H](O)[C@@H](CO)NC(=O)C(Cl)Cl)cc1`, the Potency result is “inactive”.

As to `c1ccc2ccccc2c1`, the Potency result was “inactive”. Turning to `NCc1cccc(CN)c1`, the Potency entry was “inactive”.
